Results reported in PubChem BioAssay AID1159580 (chemical genetic matrix, 2015).
Several values for one entry are separate records, joined by “and”; a condition that tells them apart may be missing. Equal values may be shown once. Hit rate of the full screen: of about 5,500 compounds, about 2,000 (36%) were called active. Not shown: some 18% with an inconclusive outcome. No stated cut-off is given here; in the data, active means normalized growth mostly below about 0.91 (no sharp cut-off); inconclusive means no clear call, values can overlap the other calls; inactive means mostly above about 0.92. The list shows a part of the results.

Assay: chemical genetic growth profiling, strain panel (AID 1159580);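 further: tested at 20 µM; growth read once vehicle control cultures reached saturation at 30 °C; 1 = growth at the plate median or of vehicle wells; lower values mean less growth of the strain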
Details: S. cerevisiae deletion strains, growth OD

Measured: normalized growth

Oc1c(Cl)cc(Cl)c(Cl)c1Cc1c(O)c(Cl)cc(Cl)c1Cl
active: locus YAL021C, strain ccr4, active compounds read low 0.0649 | locus YAL026C, strain drs2, active compounds read low 0.0639 | locus YAL030W, strain snc1, active compounds read low 0.0572 | locus YBL061C, strain skt5, active compounds read low 0.0628 | locus YBR009C, strain hhf1, active compounds read low 0.0575 | locus YBR021W, strain FUR4, active compounds read low 0.0863 | locus YBR023C, strain chs3, active compounds read low 0.0623 | locus YBR171W, strain sec66, active compounds read low 0.0838 | locus YBR229C, strain ROT2, active compounds read low 0.0457 | locus YBR231C, strain swc5, active compounds read low 0.0612 | locus YBR279W, strain paf1, active compounds read low 0.0633 | locus YCL011C, strain gbp2, active compounds read low 0.0558 | locus YCL016C, strain dcc1, active compounds read low 0.0684 | locus YCL029C, strain bik1, active compounds read low 0.0602 | locus YCL061C, strain MRC1, active compounds read low 0.064 | locus YCL069W, strain vba3, active compounds read low 0.0605 | locus YCR088W, strain abp1, active compounds read low 0.0632 | locus YDL005C, strain med2, active compounds read low 0.0765 | locus YDL035C, strain GPR1, active compounds read low 0.0447 | locus YDL040C, strain nat1, active compounds read low 0.0596 | locus YDL074C, strain BRE1, active compounds read low 0.0681 | locus YDL101C, strain DUN1, active compounds read low 0.0525 | locus YDL185W, strain tfp1, active compounds read low 0.0761 | locus YDL192W, strain arf1, active compounds read low 0.0596 | locus YDR001C, strain nth1, active compounds read low 0.0623 | locus YDR069C, strain doa4, active compounds read low 0.0643 | locus YDR101C, strain arx1, active compounds read low 0.0573 | locus YDR137W, strain rgp1, active compounds read low 0.108 | locus YDR159W, strain sac3, active compounds read low 0.111 | locus YDR162C, strain NBP2, active compounds read low 0.0454 | locus YDR195W, strain ref2 0.126 | locus YDR297W, strain sur2, active compounds read low 0.0566 | locus YDR318W, strain mcm21, active compounds read low 0.0637 | locus YDR334W, strain swr1, active compounds read low 0.0669 | locus YDR335W, strain msn5, active compounds read low 0.061 | locus YDR388W, active compounds read low 0.0571 | locus YDR392W, strain spt3, active compounds read low 0.0734 | locus YDR502C, strain sam2, active compounds read low 0.0651 | locus YEL003W, strain gim4, active compounds read low 0.0558 | locus YEL037C, strain rad23, active compounds read low 0.0567 | locus YEL061C, strain CIN8 (second series), active compounds read low 0.0634 | locus YEL061C, strain CIN8, active compounds read low 0.0485 | locus YER015W, strain faa2, active compounds read low 0.065 | locus YER016W, strain bim1, active compounds read low 0.0638 | locus YER110C, active compounds read low 0.0729 | locus YER111C, strain swi4, active compounds read low 0.0725 | locus YER155C, strain BEM2 (second series), active compounds read low 0.0878 | locus YER155C, strain BEM2, active compounds read low 0.0604 | locus YER167W, strain BCK2, active compounds read low 0.0476 | locus YFR010W, strain ubp6, active compounds read low 0.0712 | locus YGL078C, strain dbp3, active compounds read low 0.108 | locus YGL086W, strain mad1, active compounds read low 0.0548 | locus YGL167C, strain pmr1, active compounds read low 0.0813 | locus YGL173C, strain kem1, active compounds read low 0.0685 | locus YGL227W, strain vid30, active compounds read low 0.0622 | locus YGL240W, strain doc1, active compounds read low 0.0737 | locus YGL248W, strain PDE1, active compounds read low 0.0447 | locus YGL253W, strain hxk2, active compounds read low 0.0537 | locus YGR135W, strain pre9, active compounds read low 0.0633 | locus YGR252W, strain gcn5, active compounds read low 0.179 | locus YHR013C, strain ard1, active compounds read low 0.108 | locus YHR027C, strain rpn1, active compounds read low 0.0624 | locus YHR030C, strain SLT2, active compounds read low 0.0509 and 0.0952 | locus YHR079C, strain IRE1 (second series), active compounds read low 0.0571 | locus YHR079C, strain IRE1, active compounds read low 0.137 | locus YHR094C, strain hxt1, active compounds read low 0.0585 | locus YHR129C, strain ARP1, active compounds read low 0.0547 | locus YHR142W, strain chs7, active compounds read low 0.0728 | locus YHR200W, strain rpn10, active compounds read low 0.0603 | locus YIL066C, strain RNR3, active compounds read low 0.0457 | locus YIL073C, strain SPO22, active compounds read low 0.0959 | locus YIL125W, strain kgd1, active compounds read low 0.0781 | locus YIR030C, strain dcg1, active compounds read low 0.0579 | locus YJL092W, strain hpr5, active compounds read low 0.0606 | locus YJL095W, strain BCK1 (second series), active compounds read low 0.0579 | locus YJL095W, strain BCK1, active compounds read low 0.0575 and 0.0959 | locus YJL115W, strain asf1, active compounds read low 0.0753 | locus YJL129C, strain trk1, active compounds read low 0.0909 | locus YJL134W, strain LCB3, active compounds read low 0.0469 | locus YJL154C, strain vps35, active compounds read low 0.0611 | locus YJL164C, strain tpk1, active compounds read low 0.0591 | locus YJL166W, strain qcr8, active compounds read low 0.0615 | locus YJL168C, strain set2, active compounds read low 0.0584 | locus YJL187C, strain SWE1 (second series), active compounds read low 0.0437 | locus YJR043C, strain POL32, active compounds read low 0.0543 | locus YJR066W, strain TOR1, active compounds read low 0.0109 | locus YKL009W, strain mrt4, active compounds read low 0.13 | locus YKL068W, active compounds read low 0.0876 | locus YKL085W, strain MDH1 (second series), active compounds read low 0.0638 | locus YKL085W, strain MDH1, active compounds read low 0.0638 | locus YKL160W, strain elf1, active compounds read low 0.0626 | locus YKL190W, strain CNB1, active compounds read low 0.0457 | locus YKR001C, strain vps1, active compounds read low 0.064 | locus YKR026C, strain gcn3, active compounds read low 0.063 | locus YKR091W, strain srl3, active compounds read low 0.058 | locus YLL001W, strain dnm1, active compounds read low 0.0618 | locus YLL026W, active compounds read low 0.0568 | locus YLL041C, strain sdh2, active compounds read low 0.0572 | locus YLR027C, strain aat2, active compounds read low 0.0557 | locus YLR039C, strain RIC1, active compounds read low 0.101 | locus YLR058C, strain SHM2, active compounds read low 0.0462 | locus YLR102C, strain apc9, active compounds read low 0.0599 | locus YLR113W, strain HOG1, active compounds read low 0.119 | locus YLR221C, strain rsa3, active compounds read low 0.064 | locus YLR258W, strain gsy2, active compounds read low 0.0646 | locus YLR262C, strain YPT6 (second series), active compounds read low 0.0785 | locus YLR262C, strain YPT6, active compounds read low 0.114 | locus YLR268W, strain sec22, active compounds read low 0.0689 | locus YLR320W, strain mms22, active compounds read low 0.0782 | locus YLR330W, strain CHS5, active compounds read low 0.0515 | locus YLR342W, strain FKS1 (second series), active compounds read low 0.0549 | locus YLR342W, strain FKS1, active compounds read low 0.0674 | locus YLR357W, strain rsc2, active compounds read low 0.132 | locus YLR370C, strain arc18, active compounds read low 0.0635 | locus YLR371W, strain rom2, active compounds read low 0.0617 | locus YLR384C, strain iki3, active compounds read low 0.0627 | locus YLR418C, strain cdc73, active compounds read low 0.102 | locus YML016C, strain PPZ1, active compounds read low 0.0443 | locus YML032C, strain rad52, active compounds read low 0.0719 | locus YML120C, strain ndi1, active compounds read low 0.0723 | locus YML124C, strain tub3, active compounds read low 0.0588 | locus YMR058W, strain fet3, active compounds read low 0.06 | locus YMR078C, strain ctf18, active compounds read low 0.0715 | locus YMR125W, strain sto1, active compounds read low 0.0705 | locus YMR129W, active compounds read low 0.0593 | locus YMR205C, strain PFK2, active compounds read low 0.0865 | locus YMR223W, strain ubp8, active compounds read low 0.064 | locus YMR231W, strain pep5, active compounds read low 0.0739 | locus YMR307W, strain GAS1, active compounds read low 0.095 | locus YNL067W, strain RPL9B, active compounds read low 0.0449 | locus YNL071W, strain lat1, active compounds read low 0.0618 | locus YNL183C, strain NPR1, active compounds read low -0.000219 | locus YNL209W, strain ssb2, active compounds read low 0.0615 | locus YNL233W, strain BNI4, active compounds read low 0.0507 | locus YNL248C, strain rpa49, active compounds read low 0.0739 | locus YNL250W, strain rad50, active compounds read low 0.232 | locus YNL271C, strain bni1, active compounds read low 0.0767 | locus YNL298W, strain CLA4, active compounds read low 0.0832 | locus YNL307C, strain MCK1, active compounds read low 0.0665 | locus YNL322C, strain KRE1 (second series), active compounds read low 0.0815 | locus YNR049C, strain mso1, active compounds read low 0.0574 | locus YNR052C, strain pop2, active compounds read low 0.0618 | locus YOL147C, strain pex11, active compounds read low 0.0569 | locus YOR001W, strain rrp6, active compounds read low 0.0782 | locus YOR061W, strain CKA2, active compounds read low 0.0448 | locus YOR069W, strain VPS5, active compounds read low 0.0463 | locus YOR070C, strain gyp1, active compounds read low 0.0582 | locus YOR080W, strain dia2, active compounds read low 0.0666 | locus YOR083W, strain WHI5, active compounds read low 0.065 | locus YOR106W, strain vam3, active compounds read low 0.0665 | locus YOR136W, strain idh2, active compounds read low 0.0719 | locus YOR144C, strain elg1, active compounds read low 0.0552 | locus YOR184W, strain ser1, active compounds read low 0.075 | locus YOR231W, strain MKK1, active compounds read low 0.112 | locus YOR265W, strain rbl2, active compounds read low 0.065 | locus YOR270C, strain vph1, active compounds read low 0.0914 | locus YOR290C, strain snf2, active compounds read low 0.0645 | locus YOR316C, strain cot1, active compounds read low 0.0584 | locus YPL051W, strain arl3, active compounds read low 0.0639 | locus YPL078C, strain atp4, active compounds read low 0.0652 | locus YPL106C, strain sse1, active compounds read low 0.1 | locus YPL240C, strain hsp82, active compounds read low 0.0579 | locus YPL256C, strain CLN2, active compounds read low 0.116 | locus YPR119W, strain clb2, active compounds read low 0.0624 | locus YPR141C, strain kar3, active compounds read low 0.0848 | locus YPR163C, strain tif3, active compounds read low 0.0697 | locus YPR167C, strain met16, active compounds read low 0.0631 | strain wtn01, active compounds read low 0.0656
